Compound activity: PubChem, several laboratories
Rows were chosen to be rich in hits. Some 2.6% of all compounds tested hit in one or more screens of this group.
TROY NFkB inh = inhibitors of TROY-dependent NF-kB signaling. Q293 LMP1-TROYcd NF-kB luciferase reporter, 4 h. inhibition, % at 10 µM. 360,000 tested, 0.98% active. AID 1347056;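 active means compounds whose plate-normalised and pattern-corrected inhibition of the luciferase reporter signal at the single screening dose is 50% or more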
LGR2 inh = Drosophila LGR2 receptor signaling inhibition; 380,000 tested, 0.35% active; HEK293 LGR2, CRE-luciferase, bursicon-stimulated, 4 h; inhibition, % at 9.99 µM;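 active means drop in luminescence signal, shown as inhibition above about 50% in the replicate tests, limit read from the data, passing the limit was not always enough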;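 further: agonist challenge used bursicon conditioned medium at about half maximal strength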
LMP1 NFkB inh = Epstein-Barr LMP1 NF-kappaB reporter inhibition. LMP1-induced NF-kappaB luciferase reporter cells, luminescence. inhibition, % at 12.5 µM. 350,000 tested, 0.69% active; in the data active means inhibition above about 41%
TWEAK-Fn14 inh = inhibitors of TWEAK-Fn14 interaction signaling | TWEAK-stimulated Fn14 reporter cells, luciferase luminescence, 8 h | inhibition, % at 10 µM | 360,000 tested, 2% active; in the data active means inhibition above about 50%
EWS-Fli inh = blocks EWS/Fli oncoprotein-driven transcription; inhibition, % at 12.6 µM; 350,000 tested, 0.67% active; A673 NR0B1-luciferase reporter, viability-normalised; AID 651661;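 active means mean inhibition of at least 50% after viability correction, with every replicate also passing that limit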;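 further: firefly luciferase signal divided by Alamar Blue viability fluorescence both relative to DMSO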
Large screens that a line does not name were inactive; ! = repeats disagree.

CCC(=O)N(C)C[C@H]1Oc2cc(C#Cc3ccncc3)ccc2S(=O)(=O)N([C@@H](C)CO)C[C@@H]1C	none (no result: TROY NFkB inh, LMP1 NFkB inh, TWEAK-Fn14 inh)
C=CCN(c1ccc(C(=O)Nc2ccc3c(c2)n(C)c(=O)n3C)cc1)S(C)(=O)=O	LMP1 NFkB inh 80
C=CCN(c1ccccc1)S(=O)(=O)c1cccc(C(=O)Nc2nc3ccccc3[nH]2)c1	TWEAK-Fn14 inh 54 (no result: EWS-Fli inh)
C[C@@H]1CC[C@]2(C(=O)O)CC[C@]3(C)C(=CCC4[C@]56CC[C@@](O)(OC5)C(C)(C)C6CC[C@]43C)C2[C@H]1C (stereo partly drawn)	TROY NFkB inh 63 (no result: LGR2 inh, EWS-Fli inh)
COc1cccc(CN2CCCCN3[C@H](CO)[C@@H](c4ccc(C#Cc5cccnc5)cc4)[C@H]3C2)c1	EWS-Fli inh 69 (no result: TROY NFkB inh, LMP1 NFkB inh, TWEAK-Fn14 inh)
C[C@@H]1CN([C@@H](C)CO)C(=O)c2cc(-c3ccc(F)cc3)cnc2O[C@@H]1CN(C)CC1CCCCC1	none (no result: TROY NFkB inh, LGR2 inh, LMP1 NFkB inh, TWEAK-Fn14 inh)
C[C@H](CO)N1C[C@H](C)[C@@H](CN(C)C)Oc2cc(-c3cccnc3)ccc2S1(=O)=O	none (no result: TROY NFkB inh, LMP1 NFkB inh, TWEAK-Fn14 inh)
C[C@H]1CCCCO[C@H](CN(C)CC2CC2)[C@@H](C)CN([C@@H](C)CO)C(=O)c2cc(NC(=O)Nc3ccc4c(c3)OCO4)ccc2O1	none (no result: TROY NFkB inh, LMP1 NFkB inh, TWEAK-Fn14 inh, EWS-Fli inh)
CCSc1nnc(NC(=O)C(C)C)s1	none
Cc1cc(C)n(Cc2ccc(NC(=O)c3ccc(COc4ccccc4Br)cc3)cc2)n1	TWEAK-Fn14 inh 60 (no result: LGR2 inh, EWS-Fli inh)
COc1ccccc1C(=O)NNC(=O)c1cccc(O)c1	none
CC(C)NC(=O)N1C[C@H]2[C@@H](c3ccccc31)[C@H](CO)N2C(=O)NC(C)C	none (no result: TROY NFkB inh, LMP1 NFkB inh, TWEAK-Fn14 inh)
c1ccn2cc(-c3ccc4c(c3)OCCO4)nc2c1	LGR2 inh 91, LMP1 NFkB inh 57, TWEAK-Fn14 inh 78, EWS-Fli inh 54
Oc1ccc(Cl)c2cccnc12	none
C[C@H](CO)N1C[C@H](C)[C@@H](CN(C)C(=O)Nc2cccc3ccccc23)Oc2ccc(NC(=O)Cc3ccccc3)cc2C1=O	none (no result: TROY NFkB inh, LMP1 NFkB inh, TWEAK-Fn14 inh, EWS-Fli inh)
Cc1cccc(N2CC(C(=O)Nc3ccc4c(c3)OCCO4)CC2=O)c1C (stereo not drawn)	TWEAK-Fn14 inh 63
O=C1Nc2cc(C(=O)NCCCN3CCCC3)ccc2S/C1=C/c1ccccc1F	none
Clc1c(Cl)c(Cl)c2n[nH]nc2c1Cl	TROY NFkB inh 60
CC1(C)CC[C@]2(C(=O)O[C@@H]3O[C@H](CO)[C@@H](O)[C@H](O)[C@H]3O)CC[C@]3(C)C(=CCC4[C@@]5(C)CC[C@H](O[C@@H]6O[C@H](C(=O)O)[C@@H](O[C@H]7OC[C@@H](O)[C@@H](O)[C@@H]7O)[C@H](O)[C@H]6O)C(C)(C)C5CC[C@]43C)[C@@H]2C1 (stereo partly drawn)	none
CN(C)c1ccc(N=Nc2ccc(S(N)(=O)=O)cc2)cc1	none (no result: EWS-Fli inh)
Cc1ccc(NC(=O)c2cnn(-c3ccccc3)c2C)cc1C	TROY NFkB inh 63, LGR2 inh 85, TWEAK-Fn14 inh 85, EWS-Fli inh 56
Cc1ccc(-c2cnc3c(c2)C(=O)N([C@@H](C)CO)C[C@H](C)[C@H](CN(C)C)O3)cc1	none (no result: TROY NFkB inh, LMP1 NFkB inh, TWEAK-Fn14 inh)
CCCC(=O)Nc1ccc2c(c1)C(=O)N(C)C[C@H](OC)[C@@H](C)CN(CCc1ccccc1)[C@H](C)CO2	none (no result: TROY NFkB inh, LMP1 NFkB inh, TWEAK-Fn14 inh)
COCC(=O)N(C)C[C@@H]1Oc2ncc(-c3ccccc3OC)cc2C(=O)N([C@H](C)CO)C[C@H]1C	none (no result: TROY NFkB inh, LMP1 NFkB inh, TWEAK-Fn14 inh)
CCN(CC)c1ccc(/C=N/NC(=O)c2cccc(S(=O)(=O)N3CCOCC3)c2)c(O)c1	LMP1 NFkB inh 55
CC(C)NC(=O)N(C)C[C@H]1Oc2c(NS(=O)(=O)c3ccc(Cl)cc3)cccc2C(=O)N([C@@H](C)CO)C[C@@H]1C	none (no result: TROY NFkB inh, LMP1 NFkB inh, TWEAK-Fn14 inh)
O=C(Nc1ccccc1)Nc1cc(Cl)cc(Cl)c1	TROY NFkB inh 51 (no result: LGR2 inh, EWS-Fli inh)
Cc1ccccc1C(=O)N/N=C/c1cccc2ccccc12	none
O=C(c1cnc2ccc3ccccc3c2c1)c1cc(F)ccc1O	TWEAK-Fn14 inh 64
O=C(COc1cccc(C(F)(F)F)c1)NNC(=O)c1ccc(=O)[nH]c1	LMP1 NFkB inh 72
CC(C)(C)NC(=O)COC(=O)c1ccccc1Nc1ccc(SC(F)F)cc1	TWEAK-Fn14 inh 55 (no result: EWS-Fli inh)
CC1(C)Cc2c(ccc3ccccc23)/C(=C/C(=O)N2CCCCC2)N1	LMP1 NFkB inh 58 (no result: EWS-Fli inh)
Cc1c2cc(O)c(=O)cc-2oc2cc(O)c(O)cc12	TWEAK-Fn14 inh 86
CCOc1nc(N2CCCCC2)nc(-n2cc(-c3ccccc3)nn2)n1	TWEAK-Fn14 inh 71.6 (no result: TROY NFkB inh, EWS-Fli inh)
CCN1/C(=C/c2sc(-c3ccccc3C)c[n+]2C)Sc2ccccc21	TWEAK-Fn14 inh 63, EWS-Fli inh 65
Cc1ccc(NC(=O)Cc2ccc(Cl)c(Cl)c2)cc1S(=O)(=O)N(C)C	none (no result: EWS-Fli inh)
C[C@@H]1CN([C@H](C)CO)C(=O)c2cc(NS(=O)(=O)c3ccc(F)cc3)ccc2O[C@@H](C)CCCCO[C@H]1CN(C)Cc1ccc(C(F)(F)F)cc1	EWS-Fli inh 65 (no result: TROY NFkB inh, LMP1 NFkB inh, TWEAK-Fn14 inh)
